SW480 rereplic: DNA re-replication induction in SW480 cells; SW480 DNA re-replication, Hoechst DNA content imaging, 48 h; Potency, µM (highest dose often 46.1 µM), inactives show top-dose re-replication activation, most hits filed as activators; hit rate 1.8% among 340,000; AID 624297; note: potency is the fitted concentration of half-maximal effect; % of control where 0% means no effect; nearly all actives have a fitted effect of over 55% in size
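Image-based read-out: total Hoechst fluorescence of nuclei (405 nm excitation, 500-530 nm emission), with hits raising the fraction of high-intensity nuclei. SW480 colon cells incubated 48 hr with compounds at 37 C.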
IL1B secr inh: inhibitors of inflammasome signaling (IL-1 beta secretion); THP-1 LPS/ATP IL-1B secretion, AlphaLISA, 16 h; stronger effect = lower value; hit rate 4.7% among 360,000; activity change, % at 57.5 µM; in the data active = activity change below about -50%; inconclusive = mostly about -30% to -49%; note: % is set by controls: 0 for no effect and ±100 for the full control effect
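Secreted IL-1B measured by AlphaLISA bead assay after 16 h compound exposure of THP-1 cells; compounds (final up to 57.5 uM) added 1 h before LPS (250 ng/mL) and ATP (1.25 mM) stimulation; lower signal means less secretion.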
MCF10A rerep: DNA re-replication induction in MCF 10a cells; hit rate 2.9% among 350,000; Potency, µM (highest dose often 46.1 µM), without a hit: at the top dose activity, positive = re-replication, actives largely listed as activators; MCF 10A DNA re-replication, Hoechst nuclear intensity, 48 h; note: potency is the fitted concentration of half-maximal effect; % of control where 0% means no effect; nearly all actives have a fitted effect of over 50% in size
KB-V1 MDR tox: kills drug-selected multidrug resistant KB-V1 cells; KB-V1 MDR cells viability, CellTiter-Glo, 72 h; Potency, µM (titrated, usually from 46.1 µM), hits mostly cytotoxic; hit rate 3.4% among 400,000; AID 1347076; note: potency is the fitted concentration of half-maximal effect; % is set by controls: 0 for no effect and ±100 for the full control effect; nearly all actives have a fitted effect of over 60% in size
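KB-V1 MDR subline cells in DMEM (phenol-red free, 10% FBS) exposed to compounds in qHTS concentration series for 72 h at 37 degrees C. Viability read by CellTiter-Glo luminescence; concentration-effect curves fitted after normalization and correction.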
KB-3-1 cytotox: kills parental KB-3-1 adenocarcinoma cells. KB-3-1 viability, CellTiter-Glo ATP luminescence, 72 h. Potency, µM (top dose mostly 46.1 µM), hits mostly cytotoxic. hit rate 1.4% among 400,000. AID 1347075; note: potency is the fitted concentration of half-maximal effect; % is set by controls: 0 for no effect and ±100 for the full control effect; nearly all actives have a fitted effect of over 60% in size
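Here the drug-naive KB-3-1 line serves as comparator for MDR sub-line selectivity; cells received compound titrations, 72 h at 37 °C, then CellTiter-Glo readout.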
An asterisk follows results filed as active; i = inactive; ? = inconclusive; . = not tested or not shown. This is a sample that favours compounds with a hit; in the whole collection about 9.9% have one here. Unless noted, calls come from the whole dose curve; as a rule, active = well fitted curve in the direction sought with a large enough effect; inconclusive = small, poorly fitted or top-dose-only effect, or another doubt; inactive = no such curve, though single readings can be large; an effect the other way counts as inactive or inconclusive.

SMILES	SW480 rereplic	IL1B secr inh	MCF10A rerep	KB-V1 MDR tox	KB-3-1 cytotox
Cc1cc(C)cc(NS(=O)(=O)c2ccc(NC(=O)c3ccccc3C(=O)O)cc2)c1	-20.5%	0.0	?	i	i
NC(=O)c1nsc(C(=O)N(CC(=O)NC2CCCC2)c2cccc(C(F)(F)F)c2)c1N	?	-12.9	14.6µM*	i	i
COc1ccc(-c2[nH]ncc2/C=N/NC(=O)c2ccncc2)c(OC)c1	-2.7%	12.4	?	i	i
Cc1cc(C)nc(N2CCN(c3nc(-c4ccccc4)nc4c3oc3ccccc34)CC2)n1	-8.2%	-1.3	-5.3%	i	i
CCOCCCNC(=S)N1CCCN(c2nc3cc(C)c(C)cc3cc2C#N)CC1	?	-5.0	?	i	i
CCn1c(=O)c([N+](=O)[O-])c(N2CCN(Cc3ccc4c(c3)OCO4)CC2)c2ccccc21	-1.4%	-65.6*	?	?	?
Cn1c(=O)n(Cc2ccccc2)c(=O)c2c1nc1n2CCCN1Cc1ccccc1	-6.3%	0.0	2.6%	i	i
COc1cc(CNn2cn[nH]c2=S)cc(Br)c1OCc1ccccc1F	5.3%	3.0	?	i	i
COc1cccc(-n2cnnc2SC(C)C(=O)NC2CCCC2)c1 (stereo not given)	3.3%	0.0	3.5%	i	i
CCN(Cc1ccccc1)c1ccc(N=Nc2nn(C)c(C)c2[N+](=O)[O-])cc1	-12.0%	-3.2	0.0%	6.51µM*	?
COc1ccc2[nH]c3c(c2c1)CCNC3=O	-7.7%	.	5.8%	?	?
O=C(CSc1ncnc2[nH]ncc12)Nc1nc(-c2ccc(F)c(F)c2)cs1	?	-67.9*	?	?	i
O=S(=O)(Nc1cccc(-c2ccc(N3CCCCC3)nn2)c1)c1cccc(F)c1	.	.	.	i	i
COc1ccc2[nH]c3c(c2c1)CCN1C(=O)C(CC(=O)NCCC2=CCCCC2)C[C@H](C(=O)N2CCCCC2)[C@@]31C (stereo not given in full)	11.1%	-52.0*	-6.4%	i	i
CCOC(=O)c1noc2nc(C)n(CC(=O)Nc3cc(Cl)ccc3OC)c(=O)c12	.	.	.	i	i
Cc1cc(NC(=O)CSc2nnc(C(F)(F)F)n2C)no1	-2.6%	-14.6	-2.7%	i	i
COc1cccc(N2CCN(C(=O)c3cc4c(s3)CCCCC4)CC2)c1	-7.2%	17.5	18.7%	i	?
O=C(Nc1cc2c(cc1Cl)-c1ccc([N+](=O)[O-])cc1C2=NO)C(F)(F)F	0.9%	-65.0*	12.1%	i	?
Cc1c(Cl)ccc2c(C(=O)NCCCn3nccc3C)cc(-c3ccccn3)nc12	19.9%	-3.0	?	?	i
O=C(O)CCCC(=O)N1CCN(c2nc(-c3ccccc3)c3ccccc3n2)CC1	?	3.5	5.7%	i	i
OC(c1ccc(Cl)cc1)c1ncc(-c2ccccc2F)[nH]1 (stereo not given)	.	9.3	.	i	i
COc1cc2c(cc1OC)/C(=C/C(=O)c1ccc(OC)c([N+](=O)[O-])c1)NCC2	2.1%	?	-1.9%	i	i
OCc1cc(Br)ccc1OCc1nc2ccccc2s1	-9.3%	54.2	1.1%	5.17µM*	i
S=C(NCCc1ccccc1)Nc1ccccn1	-8.1%	0.0	2.0%	16.4µM*	i
COC(=O)C1=C(C)N(CC2CC2)C(=NCc2cccc(C(F)(F)F)c2)N[C@H]1c1ccccc1	-3.5%	-57.6*	?	i	i
Cc1cc[n+](CC(=O)Nc2cc(C(F)(F)F)ccc2Cl)cc1	-1.7%	-13.7	23.1µM*	i	i
C[C@@H](NC(=O)c1[nH]cnc1C(=O)Nc1nccs1)c1ccccc1	-1.3%	-1.3	-1.3%	i	i
COc1cccc(/C=N/NC(=O)c2cc(-c3cccn3C)n[nH]2)c1	1.6%	-52.9*	1.8%	?	?
CC(C)(C)c1nc(SCC(=O)NC2CCCC2)c2ccccc2n1	-9.3%	-62.5*	-6.2%	i	i
Cc1cccc(N2CCN(C(=S)Nc3ccc4nc(N5CCOCC5)cc(C)c4c3)CC2C)c1 (stereo not given)	?	43.1	11.6µM*	i	i

High-throughput results deposited in PubChem by National Center for Advancing Translational Sciences (NCATS).
